Measured values: PubChem BioAssay (NCI)
The panel holds about 83,000 compounds, 20% with a hit somewhere; the sample as a whole holds those more often.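 Testing used 96-well plates and a 48-hour single-concentration exposure. Example: -40 means 40% of the starting cells died.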 A number with no mark means an inactive call. Calls of active or inactive are those of the source. Rule for the calls: active = growth percent below 10; inactive = the rest.

Experiments:
Assay in all cases: NCI-60 one-dose screen, 48 h (100 = growth as untreated, 0 = no growth, -100 = all killed)
Conditions in all cases: 10 µM unless noted
[1] = tested on: T-47D breast
[2] = tested on: BT-549 breast
[3] = tested on: MDA-MB-435 melanoma
[4] = tested on: SW-620 colon
[5] = tested on: MCF7 breast
[6] = tested on: HCT-116 colon
[7] = tested on: HCC-2998 colon
[8] = tested on: KM12 colon

SMILES	growth [1]	growth [2]	growth [3]	growth [4]	growth [5]	growth [6]	growth [7]	growth [8]
CCN(CC)c1ccc(/C=C/C(=O)c2cccc(NS(C)(=O)=O)c2)cc1	44.3%	58.3%	22.7%	22.1%	22.8%	25.8%	23.2%	17.1%
CCOC(=O)C1=CCC(n2cc(C)c(=O)[nH]c2=O)O1 (configuration not stated)	99.1%	120%	113%	105%	119%	102%	110%	96%
COc1ccc(N2CCN(CC(=O)N3CCN(c4nnc(-c5ccccc5)c(-c5ccccc5)n4)CC3)CC2)cc1	20.1%	47.8%	45.2%	54.6%	36.4%	29.5%	62.4%	37.2%
O=C1/C(=C/c2cccc(Cl)c2)CCc2ccccc21	101%	102%	96.6%	56.4%	50.5%	93%	102%	87.9%
CCOc1nc(-c2ccco2)n2nc(-c3ccco3)cc2n1	84%	119%	114%	107%	39.8%	108%	123%	91.7%
CC1(C)CC2(C)CC(=O)C1C(C(=O)O)C2C(=O)O (configuration not stated)	94.9%	116%	118%	108%	95.5%	113%	103%	107%
[N-]=[N+]=NCc1ncc(-c2ccc(C(F)(F)F)cc2)c(NC2CCCCCC2)n1	63.1% [50 µM]	81.9% [50 µM]	61.6% [50 µM]	75.4% [50 µM]	66.2% [50 µM]	40.5% [50 µM]	85.8% [50 µM]	46.8% [50 µM]
OC(c1ccccc1)C(NCc1ccccc1)c1ccccc1 (configuration not stated)	91.7%	98.7%	78.9%	92.9%	97.1%	66.1%	105%	102%
CC(C)N(Cc1ccccc1)c1c(S)ssc1=S	18.2%	-4.86% (active)	11.8%	9.47% (active)	3.04% (active)	5.93% (active)	24.8%	11.5%
N#Cc1ncc(-c2ccc(C(F)(F)F)cc2)c(NC2CCCCCC2)n1	7.65% (active)	49.5%	8.67% (active)	19.9%	14%	15.6%	73.2%	22.3%
COP(=O)(OC)C(c1ccc(O)cc1)(c1ccc(O)cc1)c1ccc(O)cc1	104%	133%	118%	97.3%	109%	82.7%	127%	113%
c1ccc(-c2nc(Nc3nccnn3)c3ccccc3n2)cc1	83.4%	99.1%	101%	97.9%	75%	100%	106%	97.8%
N#Cc1c(NC(=O)c2ccco2)[n+]([O-])c2cc(Cl)c(Cl)cc2[n+]1[O-]	112%	94.4%	126%	119%	87.8%	105%	109%	131%
O=[N+]([O-])c1ccc2[nH]cc(-c3c4ccccc4cc4[nH]c5ccc([N+](=O)[O-])cc5c34)c2c1	-10.2% (active)	19.2%	-11.6% (active)	28%	8.11% (active)	9.37% (active)	57.6%	5.55% (active)
O=C(COc1cccc(/C=C2\Oc3ccc4ccccc4c3C2=O)c1)c1ccc([N+](=O)[O-])cc1	64%	-81.9% (active)	90.8%	80%	49.3%	58.5%	108%	88.3%
COc1ccc(C(=O)COc2ccc(/C=C3\Oc4ccc5ccccc5c4C3=O)cc2)cc1	55.8%	45.1%	101%	94.6%	36.3%	85.9%	97.9%	90.9%
Cc1cc2ccccn2c1C(=O)c1ccc(C(=O)c2ccccc2)cc1	77.3%	92.5%	91.3%	84.2%	96.5%	88.7%	83.8%	113%
c1ccc(-c2n(Cc3ccc4ccccc4c3)cc[n+]2Cc2ccc3ccccc3c2)cc1	-0.722% (active)	-77.5% (active)	-73.2% (active)	-50.7% (active)	-65.8% (active)	-91.6% (active)	-59.9% (active)	-81.5% (active)
CN1CCN(c2nc3scc(-c4ccccc4)c3c(=O)[nH]2)CC1	104%	104%	99.7%	95.4%	92.5%	91.9%	99.5%	94.1%
COc1ccc2c(c1)CC/C(=C\c1ccc(OCC(=O)Nc3nc4ccccc4s3)cc1)C2=O	88.3%	83.6%	100%	93.9%	98.4%	89.1%	87.6%	108%
CCSc1nc(-c2ccc(F)cc2)c(C#N)c(=O)[nH]1	120%	105%	101%	107%	102%	109%	99.8%	100%
Cc1ccccc1NC(=O)N/C(N)=N/c1nc2ccccc2s1	61.1%	-2.9% (active)	-11.4% (active)	25.8%	19%	10.2%	17.2%	14.9%
CC(C)Sc1nc(Cl)c(C#N)c(-c2ccc(F)cc2)n1	98.1%	108%	101%	72.2%	96.4%	62%	112%	107%
CCSc1nc(-c2cccs2)n2nc(-c3ccco3)cc2n1	43.1%	113%	111%	102%	32.9%	94.8%	105%	82.5%
Clc1ccc(C2=NN(c3ccc(Cl)cc3)C(c3cccc(Nc4ccnc5cc(Cl)ccc45)c3)C2)cc1 (configuration not stated)	79.8%	68.4%	99.2%	90%	81.9%	55%	94%	85.2%
O=C1/C(=C/c2ccccc2Cl)CCc2ccccc21	105%	108%	95.4%	110%	87.9%	99.5%	102%	108%
FC(F)(F)c1ccc(-c2cnc(-c3nn[nH]n3)nc2NC2CCCCCC2)cc1	46.9% [50 µM]	50.8% [50 µM]	43.1% [50 µM]	41.2% [50 µM]	50.4% [50 µM]	33.3% [50 µM]	60.6% [50 µM]	41.5% [50 µM]
Cc1ccc2nc(-c3ccc(N(C)C)c(Br)c3)cn2c1	109%	71.4%	63.4%	100%	76.8%	33%	100%	95.4%
CC(=O)Nc1ccc(C(=O)COc2cccc(/C=C3\CCc4ccccc4C3=O)c2)cc1	67.9%	66%	85.8%	47%	19.6%	81%	93.7%	91%
